ERp5 inh: inhibitors of human ERp5. Q15084. ERp5 insulin aggregation, absorbance 650 nm, 90 min. inhibition, % at 9.99 µM. 0.05% of 350,000 active. AID 651711;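 active means mean replicate inhibition above about 25%, with every replicate also reaching it, limit read from the data, passing the limit was not always enough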
Target sequence (Q15084 whole entry, looked up): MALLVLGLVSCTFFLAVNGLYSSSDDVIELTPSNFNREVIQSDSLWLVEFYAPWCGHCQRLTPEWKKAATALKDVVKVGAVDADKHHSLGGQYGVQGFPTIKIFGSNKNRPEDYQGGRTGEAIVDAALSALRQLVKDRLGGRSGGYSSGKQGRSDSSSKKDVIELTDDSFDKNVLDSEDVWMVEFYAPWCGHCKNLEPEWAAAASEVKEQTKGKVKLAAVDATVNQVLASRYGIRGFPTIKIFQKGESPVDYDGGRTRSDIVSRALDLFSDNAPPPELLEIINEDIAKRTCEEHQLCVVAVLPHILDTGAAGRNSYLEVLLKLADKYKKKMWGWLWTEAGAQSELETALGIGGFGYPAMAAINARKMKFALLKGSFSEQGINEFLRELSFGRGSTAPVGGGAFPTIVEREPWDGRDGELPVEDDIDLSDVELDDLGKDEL
PvdQ inh: P. aeruginosa PvdQ acylase inhibition; AID 488965; 0.063% of 340,000 active; inhibition, % at 10 µM; purified PvdQ acylase, fluorescence plate reader; in the data active means inhibition above about 30%, passing the limit was not always enough;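 further: 0% = vehicle neutral wells and 100% = reference inhibitor wells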
Rtt109 Vps75: C. albicans Rtt109 histone acetyltransferase inhibition; Q5AAJ8; purified Rtt109/Vps75, ThioGlo CoA-SH fluorescence, 4 h; inhibition, % at 34.9 µM; 0.16% of 330,000 active; AID 540336;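 active means inhibition of at least 50% in every replicate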
Efflux pump inh: antifungal efflux pump inhibition, Nile Red retention. inhibition, % at 10 µM. 0.44% of 330,000 active. S. cerevisiae Candida pump triplex;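 active means plate passing quality check with inhibition over a set limit, or well fluorescence over plate mean plus 4 SD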;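 further: Nile Red retained in pooled yeast measured as flow cytometry median fluorescence; 0% = buffer negative control and 100% = Enniatin B positive control; higher means more Nile Red kept so more efflux inhibition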
PDI turbidity: inhibitors of human protein disulfide isomerase; PDI insulin aggregation turbidity, A650, 90 min; 0.052% of 350,000 active; inhibition, % at 10 µM; AID 588391;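 active means mean inhibition across replicates of 30% or more, whatever share of single replicates reach that level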
Yeast cmpd fluor: compound fluorescence in yeast efflux pump counter-screen. fluorescence ratio to DMSO, % at 10 µM. 4% of 1,700 active. S. cerevisiae AD/pABC3, flow cytometry. shares compounds with Efflux pump inh;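 active means fluorescence ratio to DMSO above its plate's cutoff, the plate mean ratio plus 5 SD, cut at about 210% in these data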;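 further: unstained yeast with no Nile Red so the signal is compound autofluorescence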
Mdr1 pump inh: inhibitors of Candida albicans Mdr1 efflux pump. S. cerevisiae AD/CaMDR1, Nile Red efflux, flow cytometry. shares compounds with Efflux pump inh. inhibition, % at 10 µM. 1% of 1,700 active; in the data active means inhibition above about 26%;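 further: 0% = DMSO vehicle and 100% = reference inhibitor; higher means more Nile Red retained so more efflux inhibition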
Cdr2 pump inh: blocks the Candida albicans Cdr2 efflux pump in yeast; AID 588520; S. cerevisiae AD/CaCDR2, Nile Red retention, flow cytometry; Nile Red retention ratio vs DMSO, % at 10 µM; shares compounds with Efflux pump inh; 4% of 1,700 active; in the data active means Nile Red retention ratio vs DMSO above about 190%;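 further: higher ratio means more blocking of Cdr2 efflux of the dye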
CaCdr1 efflux inh: inhibitors of Candida albicans Cdr1 efflux pump. AID 588522. S. cerevisiae AD/CaCDR1, Nile Red efflux, flow cytometry. 1% of 1,700 active. shares compounds with Efflux pump inh. inhibition, % at 10 µM;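 active means inhibition above the screen-wide mean plus twice its standard deviation, cut at about 32% in these data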
Starred values were filed as active, the others as inactive. Rows were chosen to be rich in hits. Some 0.54% of all compounds tested hit in one or more screens of this group.

How did Cc1c(-c2cccc(Cl)c2)nc2ccccc2c1C(=O)OC/C(O)=C(\C#N)c1nc2ccccc2[nH]1 do in these assays?
ERp5 inh: -2; PvdQ inh: -8; Rtt109 Vps75: -4; Efflux pump inh: 2.5*; PDI turbidity: 0; Yeast cmpd fluor: 108; Mdr1 pump inh: 1; Cdr2 pump inh: 116; CaCdr1 efflux inh: 1

How did CC(Oc1ccccc1)C(=O)N(CCC1=CCCCC1)c1c(N)n(Cc2ccccc2)c(=O)[nH]c1=O (stereo not given) do in these assays?
ERp5 inh: 2; PvdQ inh: 13; Efflux pump inh: 6.2*; PDI turbidity: 3; Yeast cmpd fluor: 92; Mdr1 pump inh: 0; Cdr2 pump inh: 109; CaCdr1 efflux inh: 0

Results for Cc1ccc(/C=C\c2nccc3c2[nH]c2ccccc23)cc1 ?
ERp5 inh: -1; PvdQ inh: -19; Rtt109 Vps75: -5; Efflux pump inh: 1.2*; PDI turbidity: 2; Yeast cmpd fluor: 108; Mdr1 pump inh: 0; Cdr2 pump inh: 106; CaCdr1 efflux inh: 0

What do the screens show for `C[C@@H]1CN([C@@H](C)CO)C(=O)c2cc(NC(=O)c3ccccc3)ccc2O[C@@H](C)CCCCO[C@@H]1CN(C)Cc1ccncc1`?
ERp5 inh: -5

How did Cc1cc(C)c(S(=O)(=O)Nc2ccc(O)c(Sc3ncn[nH]3)c2)cc1C do in these assays?
ERp5 inh: 2; PvdQ inh: -29; Rtt109 Vps75: 8; Efflux pump inh: 0; Yeast cmpd fluor: 92; Mdr1 pump inh: 0; Cdr2 pump inh: 91; CaCdr1 efflux inh: 0

What do the screens show for `Cn1c(=O)c2cc(S(=O)(=O)NCCC(=O)Nc3ccc(Cl)cc3)ccc2n(C)c1=O`?
PvdQ inh: -18; Rtt109 Vps75: 10; Efflux pump inh: -1; PDI turbidity: 3

Results for N#Cc1cc(C(=O)c2cc(F)ccc2O)cn(-c2nccs2)c1=O ?
PvdQ inh: 4; Rtt109 Vps75: 17; Efflux pump inh: 6.7*; PDI turbidity: 3; Yeast cmpd fluor: 210*; Mdr1 pump inh: 2; Cdr2 pump inh: 95; CaCdr1 efflux inh: 1

How did COc1ccccc1N1CCN(C(=O)c2cc(-c3cccs3)on2)CC1 do in these assays?
PvdQ inh: -16; Rtt109 Vps75: 16; Efflux pump inh: 0.7*; PDI turbidity: -1; Yeast cmpd fluor: 100; Mdr1 pump inh: 0; Cdr2 pump inh: 123; CaCdr1 efflux inh: 0

Results for COC(=O)C1=C(C)N(c2cc(C)cc(C)c2)/C(=C/c2ccc(O)cc2)C1=O ?
ERp5 inh: 2; PvdQ inh: -7; Rtt109 Vps75: -1; Efflux pump inh: 0.7*; PDI turbidity: 1; Yeast cmpd fluor: 114; Mdr1 pump inh: 0; Cdr2 pump inh: 101; CaCdr1 efflux inh: 0

What do the screens show for `CC(C)Cn1c(-c2csc(C(C)C)c2)n[nH]c1=S`?
ERp5 inh: 0; PvdQ inh: 7; Rtt109 Vps75: 19; Efflux pump inh: 0; PDI turbidity: 1

What do the screens show for `S=C(/N=c1/sccn1Cc1ccccc1)NC1CC1`?
ERp5 inh: 2; PvdQ inh: -8; Rtt109 Vps75: -2; Efflux pump inh: 1.3*; PDI turbidity: 1; Yeast cmpd fluor: 101; Mdr1 pump inh: 0; Cdr2 pump inh: 106; CaCdr1 efflux inh: 0

Results for NC(=S)N/N=C/c1ccc2ccccc2c1 ?
ERp5 inh: -1; PvdQ inh: -6; Rtt109 Vps75: 4; Efflux pump inh: 8.2*; PDI turbidity: 9; Yeast cmpd fluor: 112; Mdr1 pump inh: 0; Cdr2 pump inh: 108; CaCdr1 efflux inh: 0

How did CCCOc1cc(N(CC)CC)ccc1/C=C(/C#N)c1nc2ccc(C)cc2[nH]1 do in these assays?
ERp5 inh: -1; PvdQ inh: 0; Rtt109 Vps75: 8; Efflux pump inh: 0.7*; PDI turbidity: 2; Yeast cmpd fluor: 241*; Mdr1 pump inh: 0; Cdr2 pump inh: 127; CaCdr1 efflux inh: 0

What do the screens show for `COc1ccc(S(=O)(=O)N2CCC3(CC2)CN(C(=O)CN(C)C)[C@@H](CO)c2c3c3ccc(OC)cc3n2C)cc1`?
ERp5 inh: -6

What do the screens show for `C[C@@H]1CN([C@@H](C)CO)C(=O)c2cc(C#CCN(C)C)cnc2O[C@@H]1CN(C)C(=O)Nc1ccccc1F`?
ERp5 inh: -9

What do the screens show for `CCOc1ccc(OCC(=O)c2c(O)c3ccccc3oc2=O)cc1`?
PvdQ inh: -10; Rtt109 Vps75: 15; Efflux pump inh: 0; PDI turbidity: -7

Results for C[C@@H]1CN([C@H](C)CO)C(=O)c2cc(NC(=O)Cc3cn(C)c4ccccc34)ccc2O[C@@H]1CN(C)C(=O)Nc1cccc2ccccc12 ?
ERp5 inh: 1

How did CCN(CC)C(=O)Cn1c(C)c(/C=C/c2cc[n+](C)cc2)c2ccccc21 do in these assays?
ERp5 inh: 1; PvdQ inh: 23; Rtt109 Vps75: 6; Efflux pump inh: 0; PDI turbidity: 2; Yeast cmpd fluor: 365*; Mdr1 pump inh: 0; Cdr2 pump inh: 121; CaCdr1 efflux inh: 0

What do the screens show for `CCCCc1ccc(Nc2ncccc2C#N)cc1`?
PvdQ inh: 19; Rtt109 Vps75: -3; Efflux pump inh: 0; PDI turbidity: -18

Results for Cc1sc2ncnc(SCC(=O)NC3CC3)c2c1C ?
ERp5 inh: 1; PvdQ inh: -12; Rtt109 Vps75: -1; Efflux pump inh: 0; PDI turbidity: 1

How did N#C/C(=C/c1ccc(CNC(=O)C(=O)Nc2cc(Cl)cc(Cl)c2)o1)C(=O)NCc1cccnc1 do in these assays?
ERp5 inh: -2; PvdQ inh: -10; Rtt109 Vps75: -4; Efflux pump inh: 8.2*; PDI turbidity: 20; Yeast cmpd fluor: 105; Mdr1 pump inh: 0; Cdr2 pump inh: 110; CaCdr1 efflux inh: 0

Results for COc1cc2c(cc1OC)CN(C(=S)Nc1cccc(Cl)c1C)CC2 ?
ERp5 inh: 1; PvdQ inh: 4; Rtt109 Vps75: 7; Efflux pump inh: 0.7*; PDI turbidity: 1; Yeast cmpd fluor: 100; Mdr1 pump inh: 0; Cdr2 pump inh: 96; CaCdr1 efflux inh: 0

What do the screens show for `CCCNC(=O)N1CC2(C1)[C@@H](c1ccccc1)[C@H](CO)N2C(=O)C1CC1`?
ERp5 inh: -6

Results for COc1cccc(-c2ccc3c(c2)[C@H]2[C@H](CCN2C(=O)NC2CCCCC2)[C@@H](CO)N3C)c1 ?
ERp5 inh: 2

What do the screens show for `CC(C)CC(=O)Nc1ccc2c(c1)OCO2`?
ERp5 inh: -5; PvdQ inh: -11; Rtt109 Vps75: -5; Efflux pump inh: 0; PDI turbidity: 8
